# Measurements as given in PubChem BioAssay (NCATS).
# Results filed as inconclusive are left out. Entries that show only a call come without a potency. Active and inactive are the calls of the source. Calls follow the shape of the dose curve; as a rule, active = well fitted inhibition curve with a large enough effect; inconclusive = small, poorly fitted or top-dose-only effect; inactive = flat fitted curve, though single readings scatter.
# Target: Glutathione peroxidase 1 (Homo sapiens) (UniProt P07203)
# Assay: Primary qHTS Assay for Inhibitors of Recombinant Selenoprotein Glutathione Peroxidase 1 (GPX1) (AID 1845191); also: nearly all actives have a fitted effect of over 65% in size
# Settings: recombinant GPX1, GR-coupled NADPH fluorescence, 15 min; series mostly up to 48.8 µM
# Method in brief: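 Recombinant GPX1 (10 nM final) was preincubated with compound for 30 min at room temperature, then reacted with 1 mM GSH, 0.5 mM CHP, 0.5 mM NADPH and 100 nM glutathione reductase; NADPH fluorescence (340/450 nm) was read at 0 and 15 min.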
# Sequence of Glutathione peroxidase 1 (Homo sapiens) (P07203 whole entry, looked up): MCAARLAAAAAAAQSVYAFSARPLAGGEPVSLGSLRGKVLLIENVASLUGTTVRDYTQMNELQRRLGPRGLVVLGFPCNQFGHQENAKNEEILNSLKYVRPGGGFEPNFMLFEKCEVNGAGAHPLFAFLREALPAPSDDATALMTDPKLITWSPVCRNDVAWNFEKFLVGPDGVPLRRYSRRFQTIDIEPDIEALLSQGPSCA
row,SMILES,Potency
1,C=C1CCC2C(C)(C(=O)OC)CCCC2(C)C1CCC(C)CC(=O)O (stereo unspecified),inactive
2,CC1CC[C@]2(C(=O)O)CC[C@]3(C(=O)O)C(=CCC4[C@@]5(C)CC[C@H](O[C@@H]6O[C@H](CO)[C@@H](O)[C@H](O)[C@H]6O)C(C)(C)C5CC[C@]43C)C2C1C (stereo partly specified),inactive
3,Clc1cc2c(NC3CCCC3)nnc(-c3ccncc3)c2cc1Cl,inactive
4,COc1cc(O)c2c(c1)C1=C[C@H](O)[C@@H](O)C[C@]1(C)OC2=O,inactive
5,COC(=O)C1(C)c2[nH]c3ccccc3c2CCN1C(=O)CCl (stereo unspecified),inactive
6,CC1(C)CCC2(C(=O)OC3OC(CO)C(O)C(O)C3O)CCC3(C)C(=CCC4C5(C)CCC(OC6OC(C(=O)O)C(OC7OC(CO)C(O)C(O)C7O)C(OC7OC(CO)C(O)C(O)C7O)C6O)C(C)(C)C5CCC43C)C2C1 (stereo unspecified),inactive
7,CC1=C(C)C(=O)OC(C(C)C2CCC3C4CC=C5CC(OC6OC(COC7OC(CO)C(O)C(O)C7O)C(O)C(O)C6O)CC(O)C5(C)C4CCC23C)C1 (stereo unspecified),inactive
8,COc1ccc2nc(S(=O)(=O)Cc3ncc(C)c(OC)c3C)[nH]c2c1,inactive
9,CC1=CC2/C=C(\C)CC[C@@H](O)[C@@H](O)[C@@H]3O[C@@H]3C(=O)[C@]23C(=O)N[C@@H](CC(C)C)[C@@H]3[C@@H]1C (stereo partly specified),inactive
10,OCCc1ccc(O[C@@H]2O[C@H](CO)[C@@H](O)[C@H](O)[C@H]2O)cc1,inactive
11,COc1c2c(c(C)c3c1C(=O)OC3)OC1(C)CC(O)C34OC(OC)(OC3(C)C)C(O)CC4(C)C1C2 (stereo unspecified),inactive
12,CC12CCC(C(OC3OC(COC4OCC(O)(CO)C4O)C(O)C(O)C3O)C1)C(C)(C)O2 (stereo unspecified),inactive
13,CC(O)/C=C/C1C(C)C(O[C@@H]2O[C@H](CO)[C@@H](O)[C@H](O)[C@H]2O)C(O)CC1(C)C (stereo partly specified),inactive
14,O=C1OCc2cc3cccc(O[C@@H]4O[C@H](CO)[C@@H](O)[C@H](O)[C@H]4O)c3c(O)c21,inactive
15,C[C@H](Nc1ncnc2nc[nH]c12)c1cc2ccc(F)cc2nc1-c1ccccn1,inactive
16,COc1cc([C@H]2c3cc(O)c(OC)cc3C[C@@H](CO[C@@H]3O[C@H](CO)[C@@H](O)[C@H](O)[C@H]3O)[C@@H]2CO)ccc1O,inactive

row,SMILES,Potency
1,COc1ccc(C2(O)c3ccccc3NC(=O)C2O)cc1 (stereo unspecified),inactive
2,COc1c2c(c(C)c3c1C(=O)OC3)OC1(C)CC(O)C(C(C)(C)O)C(C)(CCC(=O)O)C1C2 (stereo unspecified),inactive
3,CC1(CCOC2OC(CO)C(O)C(O)C2O)CCC23OC2(C1)C(O)CC1C(C)(C(=O)O)CCCC13C (stereo unspecified),inactive
4,COc1ccc([C@@H]2OC[C@H]3[C@@H]2CO[C@@H]3c2ccc(OC3OC(CO)C(O)C(O)C3O)c(OC)c2)cc1OC (stereo partly specified),inactive
5,C[C@@H]1O[C@@H](O[C@H]2[C@@H]3C=CO[C@@H](O[C@@H]4O[C@H](CO)[C@@H](O)[C@H](O)[C@H]4O)[C@@H]3[C@@]3(CO)O[C@@H]23)[C@H](OC(=O)/C=C/c2ccccc2)[C@H](O)[C@H]1O,inactive
6,CC1CCC2(C=O)C(CO)=CCCC2C1(C)CC(=O)O (stereo unspecified),inactive
7,CC1(O)CC(O)C2(O)C=COC(O[C@@H]3O[C@H](CO)[C@@H](O)[C@H](O)[C@H]3O)C12 (stereo partly specified),inactive
8,CC(C)(O)c1ccc2c(c1)C(O)C[C@H]1[C@](C)(C(=O)O)CCC[C@]21C (stereo partly specified),inactive
9,COC1=CC(=O)CC(C)C12Oc1cc(OC)cc(O)c1C2=O (stereo unspecified),inactive
10,CC(C)[C@H]1CC[C@@]2(O)COC(=O)[C@H]2[C@@H]1/C=C(\CO)C(=O)O,inactive
11,CC(/C=C/C1=CC2=CC(=O)C(C)(O)C(O)C2=CO1)=C\C(C)CCO (stereo unspecified),inactive
12,C=C(CO[C@@H]1O[C@H](CO[C@@H]2OC[C@](O)(CO)[C@H]2O)[C@@H](O)[C@H](O)[C@H]1O)C1Cc2cc(C(C)=O)ccc2O1 (stereo partly specified),inactive
13,CC(=O)O[C@H]1[C@H](O[C@H]2[C@@H]3C=CO[C@@H](O[C@@H]4O[C@H](CO)[C@@H](O)[C@H](O)[C@H]4O)[C@@H]3[C@@]3(CO)O[C@@H]23)O[C@@H](C)[C@H](OC(=O)/C=C/c2ccccc2)[C@H]1OC(=O)/C=C/c1ccccc1,inactive
14,COc1ccc(CC2C(=O)NC(C)C(=O)N(C)C3Cc4ccc(cc4)Oc4cc(ccc4OC4OC(CO)C(O)C(O)C4O)CC(C(=O)NC(C)C(=O)NC(C)C(=O)N2C)N(C)C3=O)cc1 (stereo unspecified),inactive
15,CC(=O)O[C@@H]1[C@@H](OC(=O)/C=C/c2ccccc2)[C@@H](OC(C)=O)[C@H](O[C@H]2[C@@H]3C=CO[C@@H](O[C@@H]4O[C@H](CO)[C@@H](O)[C@H](O)[C@H]4O)[C@@H]3[C@@]3(CO)O[C@@H]23)O[C@H]1C,inactive
